Among all 50,000 compounds or so, about 800 (1.6%) showed an effect of 50% or more. Only a selection was taken, and strong results are over-represented in it overall.
The molecules below were run against Bcl-2-like protein 10 (Homo sapiens) (UniProt Q9HD36) (assay: TR3 peptide-Bcl-B binding displacers, biochemical primary FP assay, phenotype converters (AID 1240;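 also: 0% = Bcl-B with tracer peptide and DMSO and 100% = tracer peptide lacking Bcl-B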)). Conditions: GST-Bcl-B / FITC-TR3 peptide fluorescence polarization; stronger effect = higher value; compound at 3.75 mg/L.
Chain of Bcl-2-like protein 10 (Homo sapiens) (Q9HD36 whole entry, looked up): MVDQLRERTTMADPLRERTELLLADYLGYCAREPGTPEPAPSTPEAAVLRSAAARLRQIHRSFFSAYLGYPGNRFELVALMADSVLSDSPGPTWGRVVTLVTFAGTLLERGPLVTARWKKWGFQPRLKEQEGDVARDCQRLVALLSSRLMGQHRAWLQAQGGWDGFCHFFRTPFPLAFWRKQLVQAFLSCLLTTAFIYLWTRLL
Work on `Oc1c(C=Nc2cccc3nsnc23)sc2ccccc12` yielded a displacement of -12.3%. `COc1ccc(N2C(=O)/C(=C/c3ccc(OC)c(OC)c3)SC2=S)cc1` was tested, and the displacement was 6.5%. `CCOc1ccc(NC(=O)c2c(N)sc(-c3ccccc3)c2C)cc1` showed a displacement of -0.3%. In the case of `OCCNCCOc1cccc(Cl)c1Cl`, the displacement is reported as 2.8%. Molecule `CC(C)CCn1c(=O)[nH]c2ccccc21` has a displacement of 10.2%. Molecule `COc1ccc(N2C(=O)NC(=O)/C(=C/c3cccc(OCc4ccccc4F)c3)C2=O)cc1` has a displacement of 0.1%. With `O=C(O)CCC(=O)N1N=C(c2cccs2)CC1c1ccccc1Cl` (stereo unspecified) the displacement was -8.4%. `C=CCN1C(=O)/C(=C\c2cc(Cl)ccc2OCc2ccccc2F)SC1=S` gave a displacement of 60.2%. Work on `COC(=O)C1=C(C)N(c2cc(C)cc(C)c2)/C(=C/c2ccco2)C1=O` yielded a displacement of 99.6%. Molecule `CCOC(=O)C1=C(C)N=c2s/c(=C\c3ccc(O)c(OC)c3)c(=O)n2C1c1ccc(N(C)C)cc1` (stereo unspecified) has a displacement of -13.9%. `COc1cc(/C=C2/SC(=S)N(c3c(C)n(C)n(-c4ccccc4)c3=O)C2=O)c([N+](=O)[O-])cc1OC` showed a displacement of 61.3%. Molecule `C#CCn1cc(/C=C(/C#N)C(=O)Nc2ccc(OCC)cc2)c2ccccc21` has a displacement of 5.9%. In the case of `CC1=C(C(=O)Nc2ccc(C)cc2)C(c2ccc(F)cc2)NC(=S)N1` (stereo unspecified), the displacement is reported as -4.5%. `O=C(CCCN1C(=O)/C(=C\c2cccs2)SC1=S)Nc1ccccc1O` showed a displacement of 10.6%. `COC(=O)C1=C(C)N(c2ccc(C)cc2)/C(=C\c2ccc(OCC(=O)Nc3ccccc3Cl)cc2)C1=O` was tested, and the displacement was 7.6%. Work on `COc1ccc(N2C(=O)NC(=O)/C(=C\c3ccc(-c4ccccc4C(=O)O)o3)C2=O)cc1` yielded a displacement of -88.8%. Work on `CCOc1ccccc1NC1=CC(=O)CC(c2ccccc2)C1` (stereo unspecified) yielded a displacement of -8.1%. In the case of `CC1(C)Nc2ccccc2N(CCC(=O)N2CCOCC2)C1=O`, the displacement is reported as 9%. With `COc1cc(C2OCC3(CO)C(C)C=C(C)C2C3C)ccc1O` (stereo unspecified) the displacement was 16.4%. `Cc1cc(N2C(=O)NC(=O)/C(=C\c3ccc(N(C)C)o3)C2=O)ccc1Br` was tested, and the displacement was 153%. With `O=C1C=CC(=O)N1c1ccc(Cl)cc1[N+](=O)[O-]` the displacement was -9%. For `Cc1ccc(/C=C(\C#N)c2nc(-c3ccc(C)c(C)c3)cs2)o1`, the displacement was -25.1%. For `Cc1ccc(-c2ccc(C(=O)Nc3cccnc3)o2)cc1Cl`, the displacement was 5.6%. `CCc1c(C)sc(NC(=O)c2cccs2)c1C(=O)OC` was tested, and the displacement was 3.3%. Work on `COc1ccc(C=C2C(=O)N(C)C(=O)N(C)C2=O)cc1O` yielded a displacement of -7.9%. `COC(=O)C1=CNC=C(C(=O)OC)C1c1cccc(OCc2ccccc2)c1` was tested, and the displacement was 1.2%. With `COc1ccc(/C=c2\sc3nc(-c4ccccc4)nn3c2=O)cc1` the displacement was 77.5%. With `O=C(Nc1c(C(=O)Nc2cccc(Cl)c2)cnn1-c1ccccc1)c1ccccc1Cl` the displacement was 83%. Molecule `COc1ccc(/C=C2\SC(=S)N(C(C)C)C2=O)cc1` has a displacement of -3.9%. In the case of `Cc1ccc(OCC(=O)NC(C)c2ccccc2)cc1C` (stereo unspecified), the displacement is reported as 89.2%. For `O=C(Nc1ccc(I)cc1)/C(=C\c1cccc([N+](=O)[O-])c1)NC(=O)c1cccs1`, the displacement was -0.6%. `COc1cc(/C=C2\C=C(c3ccc(Cl)cc3)OC2=O)c([N+](=O)[O-])cc1OC` showed a displacement of -11.8%. For `Cc1ccc(C)n1Cc1ccc(C(=O)O)cc1`, the displacement was 66.4%. `O=c1/c(=C/c2cn(Cc3ccc(F)cc3)c3ccccc23)sc2nc3ccccc3n12` was tested, and the displacement was 2.3%. For `COCCCNC(=O)CN(c1cccc([N+](=O)[O-])c1)S(=O)(=O)c1ccccc1`, the displacement was 11.1%. `O=C1/C(=C\c2ccc3c(c2)OCO3)SC(=S)N1CCc1ccccc1` gave a displacement of -2.3%. For `COc1ccccc1/C=c1/sc2nc(-c3ccc(Cl)cc3Cl)nn2c1=O`, the displacement was 7.3%. `COc1ccccc1OCCn1cc(/C=C2/SC(=S)N(Cc3ccccc3)C2=O)c2ccccc21` was tested, and the displacement was 112%. Molecule `CCC(=O)Nc1ccc(NC(=O)/C=C/c2ccc(-c3ccc(Cl)cc3Cl)o2)cc1` has a displacement of -14.5%. In the case of `CCOc1cccc(-c2cc(C(=O)Nc3cc(C)ccn3)c3ccccc3n2)c1`, the displacement is reported as 2%. `O=C(Nc1ccc2oc(-c3cccnc3)nc2c1)c1cccc(OCc2ccccc2)c1` gave a displacement of 11%. With `COc1ccc(-c2csc(/C(C#N)=C\c3sccc3C)n2)cc1` the displacement was 1.8%. For `COc1ccc(/C=C2/SC(=O)N(CNc3ccc(Br)cc3C)C2=O)cc1`, the displacement was 4.5%. `Nc1nonc1N=Cc1cc(Br)ccc1O` showed a displacement of -12.8%. `COc1ccc(-c2nc3cc(N)ccc3o2)cc1OC` showed a displacement of 2.7%. `Cn1nnnc1SCC(=O)Nc1ccccc1` was tested, and the displacement was 4.1%. Molecule `COc1ccccc1NC(=O)C(=O)NCC(C)C` has a displacement of 9.1%. In the case of `CC(C(=O)O)N1C(=O)/C(=C/c2ccc3c(c2)OCO3)SC1=S` (stereo unspecified), the displacement is reported as 9.1%. `CCOc1cc(OCC)cc(C(=O)Nc2ccc3oc(-c4ccc(OC)cc4)nc3c2)c1` gave a displacement of 4.2%. Molecule `O=c1[nH]c(=O)n(-c2ccc(Cl)cc2)c(O)c1/C=C1/C=CC=N1` has a displacement of -46%. Molecule `O=C(C1=C(O)C(=O)N(c2nncs2)C1c1ccc(F)cc1)c1cccs1` (stereo unspecified) has a displacement of 109%. For `O=C1NC(=O)/C(=C\c2cc3c(cc2[N+](=O)[O-])OCO3)S1`, the displacement was 6.8%. In the case of `O=C1NC(=O)N(c2ccccc2)C(=O)/C1=C\c1ccc(-c2ccc(F)cc2)o1`, the displacement is reported as 137%. With `CCOC(=O)C1=C(O)/C(=C\c2ccc(OC)cc2)N=C1C` the displacement was 4.4%. For `CN(C)c1ccc(C(O)C(C)(O)c2nc3ccccc3n2C)cc1` (stereo unspecified), the displacement was 6.1%. Molecule `N/C(=N/c1nc2ccccc2o1)NC(=O)c1sc2ccccc2c1Cl` has a displacement of 51.6%. For `O=C1c2ccccc2NC(c2ccc(-c3ccccc3[N+](=O)[O-])o2)N1c1ccccc1` (stereo unspecified), the displacement was 16.8%. In the case of `COc1cc(/C=C2\C(=O)NC(=O)N(c3ccc(C)cc3)C2=O)ccc1OCc1ccc([N+](=O)[O-])cc1`, the displacement is reported as 70%. `CC(=O)NC1=NC(=O)/C(=C\c2ccc(-c3ccccc3C(=O)O)o2)S1` showed a displacement of 14.5%. In the case of `CCOC(=O)c1sc(NC(=O)c2ccc(Cl)cc2Cl)nc1C`, the displacement is reported as 17%. With `O=C(CCN1C(=O)/C(=C/c2cccs2)SC1=S)Nc1ccccn1` the displacement was 126%. For `COc1ccc(Oc2coc3cc(OC(C)=O)ccc3c2=O)cc1`, the displacement was 11.2%. With `Cc1ccc(/C(O)=C2\C(=O)C(=O)N(c3nncs3)C2c2cccc(Cl)c2)cc1` (stereo unspecified) the displacement was 12.7%. In the case of `CCOC(=O)C(=C/C=C1/Sc2ccccc2N1C)C(=O)OCC`, the displacement is reported as 131%. In the case of `Cc1ccc(-c2csc(/C(C#N)=C\c3ccc(C)s3)n2)cc1`, the displacement is reported as -2.9%. `Cc1ccc2nc(-c3ccc(NC(=O)c4ccccc4-c4ccccc4C(=O)O)cc3)sc2c1` showed a displacement of 7.9%. With `CCc1cc(C)cc(OCCn2cc(/C=C3/SC(=S)N(C)C3=O)c3ccccc32)c1` the displacement was 123%. In the case of `CN(C)CCCNC(=O)/C=C/c1ccc(Cl)cc1`, the displacement is reported as 14%. Work on `COc1ccc(Cl)cc1/C=C(/C#N)C(=O)Nc1cccc(Br)c1` yielded a displacement of 14.8%. Molecule `CC1=Nc2ccccc2/C1=C\c1c(O)n(-c2ccccc2)c(=O)[nH]c1=O` has a displacement of -3.1%. `COc1ccc(N2C(=O)/C(=C/c3cn(-c4ccccc4)nc3-c3cccs3)SC2=S)cc1` showed a displacement of 0.4%. In the case of `COc1cc(OC)cc(C(=O)Nc2cc(-c3nc4cc(Cl)ccc4o3)ccc2C)c1`, the displacement is reported as 110%. `O=C(NCc1cccnc1)C(=O)N1CCCCC1` gave a displacement of -1.4%. `Cc1ccc(C(=O)Nn2c(O)c(C3=c4ccccc4=NC3=O)sc2=S)cc1` gave a displacement of -18.6%. Work on `Cc1ccccc1OCCOc1ccc(/C=C2/SC(=S)N(C)C2=O)cc1` yielded a displacement of 0.3%. `COc1c(Cl)cc(C(=O)Nc2c(C)cccc2C)cc1Cl` was tested, and the displacement was 6.7%.
